This is one part of a sample in which hits are shown more often than they occur.
Dicer processing: blocks human Dicer maturation of pre-miR-21. Q9UPY3. cat-ELCCA pre-miR-21 Dicer processing, chemiluminescence; active compounds read high. z-score at 25 µM. actives 6% (n = 47,000); in the data active = z-score above about 3, passing the limit was not always enough;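 also: plate controls were vehicle for no effect and no enzyme for full effect; higher signal means more uncleaved substrate so more Dicer inhibition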
The depositor's hits bear a star.

SMILES	Dicer processing
CCOC(=O)C1=C(C)N2CCN=C2S1	0.91
CCOC(=O)N1CCN(S(=O)(=O)c2ccc(C(F)(F)F)cc2)CC1	-0.42
O=C(CSc1nc2ccccc2nc1N1CCCC1)NCc1ccco1	1.7
NC(=S)N/N=C/Cc1nnnn1-c1ccc(-c2ccccc2)cc1	3.2*
COCCOC(=O)c1c(C)oc2ccc(OCC(=O)c3ccc(Br)cc3)cc12	-0.46
CCOC(=O)C1=C(C)NC(SC)=NC1c1cccs1 (centres undefined)	0.07
O=C(Cn1c(NCCO)nc2ccccc21)c1ccco1	-0.78
NNC(=O)c1ccc(Oc2ccc(C3SCCS3)cc2)o1	1.9
Cn1c(=O)c2c(nc(NCCc3ccccc3)n2Cc2ccccc2F)n(C)c1=O	-0.97
Cc1cc(=O)oc2cc(O)ccc12	0.16
O=C(NCC1CCCO1)C1CC(c2cccc(Br)c2)=NO1 (centres undefined)	-0.95
COc1ccccc1C1C(C#N)=C2N=C(N)c3ccccc3N2C2=C1C(=O)CC(C)(C)C2 (centres undefined)	5*
Cc1cc(Cl)ccc1Oc1ncccc1N	-2.9
NC(=O)C1CCN(C(=O)c2cnn3c(C(F)F)cc(-c4ccccc4)nc23)CC1	0.97
COc1ccccc1C1/C(=C(\O)c2ccc(Br)cc2)C(=O)C(=O)N1CCCn1ccnc1 (centres undefined)	-2.4
Cc1onc(-c2ccccc2)c1C(=O)OCC(=O)c1ccccc1	2
Fc1ccc(CN2CCCN(c3ncnc4scc(-c5ccccc5)c34)CC2)cc1	-1.4
O=c1cc(CSc2n[nH]c(=O)n2-c2ccc3c(c2)OCCO3)c2ccc(O)cc2o1	-0.11
CCOC(=O)Nc1ccc(C(F)(F)F)cc1Cl	-0.8
CC1CCN(Cc2c(O)ccc3ccccc23)CC1	1.6
C=CCOC(=O)C1=C(C)NC2=C(C(=O)CC(c3ccccc3)C2)C1c1ccc(O)cc1 (centres undefined)	2.4
CCCCN1C2=NC(=O)CN2c2ccccc21	2.9
CCCCCCCC1CC/C(=C/c2cccc([N+](=O)[O-])c2)C1=O (centres undefined)	0.32
CNC(=O)Nc1ccccc1NC1=C(C(=O)OC)CSC1	-0.53
CCOC(=O)c1cccc(C(=O)Oc2ccccc2)n1	6.2*
SMILES	Dicer processing
COc1ccc(C(O)(c2ccccc2)c2ccccc2)cc1	1.9
C=CCn1c(SCC(=O)Nc2ccc3c(c2)OCCO3)nc2sc3c(c2c1=O)CCC3	-1.3
O=C(c1sc2ccccc2c1Cl)N1CCOCC1	0.17
COc1ccc(C(=O)c2oc3ccc(OC)cc3c2N)cc1	4.2*
COc1ccc(C2Nc3c(C)cccc3-c3cc(C)nn32)c(OC)c1 (centres undefined)	-0.71
O=C(Cc1ccccc1)N(c1ccc2oc(=O)sc2c1)S(=O)(=O)c1cccs1	5.4*
Cc1cccc(NC(c2ccccc2C)c2ccc3ccc(C)nc3c2O)n1 (centres undefined)	5.3*
O=C(O)C1C2C=CC(O2)C1C(=O)Nc1ccc([N+](=O)[O-])cc1 (centres undefined)	-0.61
CC(NC(=S)Nc1ccc(Oc2ccc(Cl)cc2)cc1)c1ccccc1 (centres undefined)	3.9*
O=S(=O)(Cc1ccc(Cl)cc1)c1cccs1	-0.25
c1ccc(-c2nc(Nc3ccc4c(c3)OCCO4)c3ccccc3n2)cc1	5.4*
OCc1nc2ccccc2n1Cc1ccccc1Cl	-0.29
CC(=O)c1sc2nc(-c3ccccc3)nc(C)c2c1N	-0.84
COC(=O)C1C2C=CC3(CN(Cc4ccccc4)C(=O)C13)O2 (centres undefined)	1.7
COc1ccc(C2/C(=C(\O)c3ccc(Cl)cc3)C(=O)C(=O)N2c2nnc(C)s2)cc1OC (centres undefined)	4.1*
CCCn1c(NCc2ccncc2)nc2ccccc21	1.3
CCOC(=O)Oc1ccc2c(c1)C(C)=CC(C)(C)N2	0.43
Cc1ccc(-c2cn3c4ccccc4nc3n2CCO)cc1	1.3
CC(=O)Nc1nc2ccc(NC(=O)c3sc4ccccc4c3Cl)cc2s1	0.3
O=S(=O)(c1cccs1)N1CC=C(c2ccccc2)CC1	-0.2
CC1=C(C)CC2C(=O)N(c3ccccc3F)C(=O)C2C1 (centres undefined)	4.9*
COc1ccc(OCc2nc3c4c5c(sc4ncn3n2)CCCCC5)cc1	4.2*
O=[N+]([O-])c1ccc(NS(=O)(=O)c2ccc(-c3ccc(S(=O)(=O)Nc4ccc([N+](=O)[O-])cc4)s3)s2)cc1	5.3*
CC(C)CCNc1nc2c(c(=O)[nH]c(=O)n2C)n1CCO	1.4
COC(=O)c1noc(-c2ccc(F)cc2)n1	-0.21
C=C1c2ccccc2C(=O)N1c1ccc(F)cc1	0.58
O=C1SC(Nc2ccc(Br)cc2)C(=O)N1c1ccccc1 (centres undefined)	0.16
O=C1C(=O)N(CCN2CCOCC2)C(c2cccs2)/C1=C(\O)c1ccccc1 (centres undefined)	1.3
COC(=O)CC(=O)NC(CSC(=O)Nc1ccc(SC(F)(F)F)cc1)C(=O)OC (centres undefined)	-1.3
Cc1cc(NS(=O)(=O)N(C)C)no1	-0.52
